# Shown are actives, neighbours in structure and some others; about 31% of the full set was active somewhere.
# CYP2C9 activ: activators of human CYP2C9; P11712; activation factor at 5 µM; actives 1.4% (n = 96,000); recombinant CYP2C9, luciferin-H conversion, luminescence; active compounds read high; factor 1 = untreated enzyme, 0 = blocked;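 active means activation factor of 2 or more for CYP2C9 at a 5 µM dose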;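 further: 0 = sulfaphenazole-blocked wells and 1 = vehicle-only wells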
# CYP2C19 inhib: inhibitors of human CYP2C19. P33261. CYP2C19 Supersomes, luciferin-H EGE luminescence, 30 min. inhibition, % at 5 µM. actives 21% (n = 96,000). AID 778;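 active means CYP2C19 inhibition above a set limit at 5 µM in the primary screen, cut at about 50% in these data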;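 further: plate controls were negative control wells for no effect and 2.5 mM tranylcypromine positive control for full effect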
# Target sequence (P33261 whole entry, looked up): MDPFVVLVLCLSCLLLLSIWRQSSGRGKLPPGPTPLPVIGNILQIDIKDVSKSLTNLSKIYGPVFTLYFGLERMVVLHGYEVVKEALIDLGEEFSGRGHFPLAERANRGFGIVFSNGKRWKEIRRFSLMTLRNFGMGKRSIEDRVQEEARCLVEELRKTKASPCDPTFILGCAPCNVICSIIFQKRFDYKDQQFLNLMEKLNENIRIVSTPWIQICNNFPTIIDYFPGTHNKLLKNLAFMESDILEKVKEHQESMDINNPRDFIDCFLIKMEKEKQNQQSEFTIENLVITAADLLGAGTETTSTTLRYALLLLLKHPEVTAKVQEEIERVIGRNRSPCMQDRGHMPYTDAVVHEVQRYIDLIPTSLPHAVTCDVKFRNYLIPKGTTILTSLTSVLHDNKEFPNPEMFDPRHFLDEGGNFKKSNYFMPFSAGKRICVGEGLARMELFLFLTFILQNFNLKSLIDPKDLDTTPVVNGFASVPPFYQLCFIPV
# CYP2C9 inhib: human CYP2C9 inhibition; P11712; CYP2C9 Supersomes, luciferin-H conversion, luminescence; inhibition, % at 5 µM; actives 20% (n = 96,000);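 active means blocking of liver enzyme CYP2C9 beyond about 50% at 5 µM, limit read from the data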
# CYP2C19 act: activators of human cytochrome P450 2C19; P33261; recombinant CYP2C19, luciferin-H EGE luminescence; active compounds read high; 0 = fully inhibited enzyme, 1 = untreated enzyme; activation factor at 5 µM; 96,000 tested, under 10 active; AID 1025;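 active means activation factor of at least 2 at 5 µM in the primary screen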;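 further: 0 = wells with 2.5 mM tranylcypromine and 1 = vehicle-only wells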
# An asterisk follows results filed as active.
SMILES,CYP2C9 activ,CYP2C19 inhib,CYP2C9 inhib,CYP2C19 act
COc1cc(S(=O)(=O)N2CCOCC2)ccc1NC(=O)COC(=O)c1ccccn1,0.8,4,20,1
CC[C@H](C)[C@H](NS(=O)(=O)c1ccc(C)cc1)C(=O)N1CCC(C(=O)N[C@@H](C)C(=O)O)CC1,1,7,-5,0.9
CCOc1ccccc1OCC(=O)OCC(=O)Nc1ncc(Cl)cc1Cl,1.1,28,-12,0.7
Cc1nc(-c2cnn(-c3ccccc3)c2)c2cc(C)oc2n1,1,-8,-3,1.1
O=C1c2ccccc2S(=O)(=O)N1CC(O)Cn1ccc2ccccc21 (stereo unspecified),0.3,97*,71*,0
Cc1ccccc1N(CC(=O)NCCSC1CCCCC1)S(=O)(=O)c1ccccc1,0.4,17,58*,0.8
COc1ccc(Cn2c(C)ccc2C)cc1,0.7,46,32,0.5
Cc1cc(C)c(C#N)c(Sc2nnnn2-c2ccccc2)n1,0.8,57*,18,0.4
Cc1cc(=O)oc(C)c1C(=O)N[C@@H]1CCCCNC1=O,1.1,-12,-10,1.1
Cc1nc2ccc(C(=O)OCc3ccccc3Br)cc2nc1C,1.3,16,-32,0.8
C=C(C)COc1ccc(-c2nc(N)ncc2Oc2ccccc2OCC)c(O)c1,0.1,80*,92*,0.2
COc1cccc(C2CC(c3cccc(C)c3)n3ncnc3N2)c1 (stereo unspecified),0.3,74*,67*,0.3
CCOc1ccc(NC(=O)CN2C(=O)C3CC=CCC3C2=O)cc1 (stereo unspecified),1.1,-22,-13,1.2
O=C(Nc1ccn(Cc2c(F)c(F)c(F)c(F)c2F)n1)c1ccc(COc2ccccc2Cl)cc1,0.3,43,70*,0.6
Cc1ccc(/C=N/Nc2nc(Cl)c(Cl)cc2Cl)s1,0.9,11,5,0.9
O=C(c1cnc2n(c1=O)CCS2)N1CCN(c2ccccc2F)CC1,1,34,-4,0.7
Cn1c(=O)c2c(nc(OCc3ccccc3)n2C)n(C)c1=O,1,-3,-2,1
C=CCN(c1ccccc1)S(=O)(=O)c1ccc2c(c1)oc(=O)n2C,0.8,87*,22,0.1
CCC(C)(C)n1nnnc1C(c1ccc2ncccc2c1)N1CCN2CCCC2C1 (stereo unspecified),1,59*,3,0.4
Cc1ccccc1CSc1nc2c(c(=O)[nH]1)CCC2,0.4,17,63*,0.8
COc1ccc(-c2oc3ncnc(NCCCN4CCOCC4)c3c2-c2ccc(OC)cc2)cc1,0.1,24,94*,0.8
CCOc1ccccc1NC(=O)C(Sc1ccccc1)c1ccccc1 (stereo unspecified),1.2,40,-24,0.6
CCNC(=O)COC(=O)C1C(C(=O)OCC)=C(C)NC(C)=C1C(=O)OCC,0.3,86*,75*,0.1
CSCC[C@H](NC(=O)OC(C)(C)C)c1nnc(SCC(=O)Nc2ccc(C)cc2C)o1,0.9,31,11,0.7
COCCNC(=O)CN(C(=O)CCC(=O)Nc1ccccn1)c1ccc(F)c(Cl)c1,0.8,30,18,0.7
SMILES,CYP2C9 activ,CYP2C19 inhib,CYP2C9 inhib,CYP2C19 act
COc1ccc(C(=O)NCC(=O)OCc2cccc(Br)c2)cc1,0.8,55*,19,0.5
CC1(C)C(=O)OC(c2ccco2)C(C)(C)C1=O (stereo unspecified),1,34,-2,0.7
Cc1ccc(-c2noc(CSc3ccccc3)n2)cc1,0.9,20,9,0.8
CCOC(=O)N1CCC(NC(=O)c2cccc3c2C(=O)N(Cc2cccnc2)C3)CC1,0.4,15,56*,0.9
CCCn1c(SCC(=O)c2cc(OC)ccc2OC)nnc1C(C)C,0.8,92*,16,0.1
O=C(CNS(=O)(=O)c1ccc(Br)s1)NCC1COc2ccccc2O1 (stereo unspecified),0.4,22,64*,0.8
O=C(NNC(=O)c1cc(-c2ccc(Cl)cc2Cl)nc2ccccc12)Nc1ccccc1,0.8,-8,17,1.1
O=C(CSc1oc(-c2cccs2)nc1S(=O)(=O)c1ccc(F)cc1)NCC1CCCO1 (stereo unspecified),0.5,64*,50,0.4
CCOc1ccc(NS(=O)(=O)c2ccc(OCC(=O)N3CCCC3)cc2)cc1,0.9,2,6,1
Cc1cc(-c2ccccc2)c(C#N)c(SCC(N)=O)n1,3*,41,-198,0.6
CN1c2ccccc2C(C)(C)C12CCCC(=O)N2 (stereo unspecified),1.1,6,-7,0.9
Cn1c(-c2ccc(F)cc2)cnc1SCC(=O)N1CCCCC1,1,62*,-4,0.4
COC(=O)COn1c(SCC(=O)OC)nc2ccccc2c1=O,0.7,32,28,0.7
CC(C)c1nc(N2CCCC2)c(C#N)c2c1CCCC2,0.5,54*,55*,0.5

# Compound activity as filed in PubChem BioAssay.
